The panel holds about 83,000 compounds, 20% with a hit somewhere; the sample as a whole holds those more often.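 Results are percent growth after 48 hours of single-concentration exposure. 100 means growth as in untreated cells, lower positive values show inhibition; negative values down to -100 show cell death.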 Unmarked numbers belong to inactive results. Calls of active or inactive are those of the source. Rule for the calls: active = growth percent below 10; inactive = the rest.
Legend:
Experiment in all cases: NCI-60 one-dose screen, 48 h (100 = growth as untreated, 0 = no growth, -100 = all killed)
Conditions in all cases: 10 µM unless noted
[1] = system: NCI-H23 lung
[2] = system: NCI-H322M lung
[3] = system: HOP-62 NSCLC
[4] = system: NCI-H460 lung
[5] = system: HOP-92 NSCLC
[6] = system: NCI-H522 lung
[7] = system: A549/ATCC NSCLC
[8] = system: 786-0 renal
[9] = system: COLO 205 colon
[10] = system: DU-145 prostate
[11] = system: K-562 leukemia
[12] = system: MALME-3M melanoma
[13] = system: MDA-MB-231 breast
[14] = system: RXF 393 renal
[15] = system: SF-268 CNS
[16] = system: SF-295 CNS
[17] = system: SF-539 CNS
[18] = system: UACC-257 melanoma
[19] = system: M14 melanoma
[20] = system: HCT-15 colon

Compound	growth [1]	growth [2]	growth [3]	growth [4]	growth [5]	growth [6]	growth [7]	growth [8]	growth [9]	growth [10]	growth [11]	growth [12]	growth [13]	growth [14]	growth [15]	growth [16]	growth [17]	growth [18]	growth [19]	growth [20]
COc1ccc2sc(N(Cc3cccnc3)C(=O)c3ccc(C#N)cc3)nc2c1	96.3%	101%	94.4%	101%	60.7%	124%	81.9%	69.8%	84%	93.5%	16.4%	60.9%	71.5%	92.8%	87.7%	35.6%	70.5%	-46.3% (active)	25.4%	66.1%
Nc1no[n+]([O-])c1-c1nnc2c(n1)-c1ccccc1C2=O	-40.8% (active)	74.1%	104%	65.8%	55.1%	96%	98.1%	97.2%	42.1%	1.97% (active)	-14.9% (active)	64%	67.8%	91.2%	76.5%	86.7%	81.8%	-11.9% (active)	18.9%	-71.4% (active)
Brc1ccc(Oc2ccc(Nc3ncnc4onc(-c5ccccc5)c34)cc2)cc1	94.3%	110%	99.8%	103%	110%	97.8%	95.5%	98.5%	112%	102%	92.4%	103%	98.3%	103%	96.7%	92.2%	96.2%	98%	98.3%	103%
Cc1cc2c(c(C)c1Cl)C(=O)/C(=C/c1ccco1)O2	87.9%	99.2%	96.7%	94.7%	129%	85.3%	103%	105%	113%	103%	98.5%	102%	82.3%	124%	109%	109%	101%	97.4%	93.2%	70.8%
CCN1C(=O)N(c2ccccc2)C2NN=c3s/c(=C4\C(=O)N(C(C)C)c5ccccc54)c(=O)n3C21 (stereo not given)	46.5%	54.4%	36.2%	5.98% (active)	95.7%	14.7%	21%	28.3%	2.82% (active)	9.07% (active)	10.6%	65.2%	32.9%	-6.1% (active)	36.7%	17.9%	-2.62% (active)	76.4%	10.9%	17.7%
CC1=C(CC(=O)c2cccc([N+](=O)[O-])c2)C(=O)c2ccccc2C1=O	-24.9% (active)	68.7%	-67.2% (active)	-20.9% (active)	-22.3% (active)	-47.2% (active)	-15.3% (active)	-53.2% (active)	108%	-57% (active)	-4.57% (active)	-87.5% (active)	-17.7% (active)	-26% (active)	-33.4% (active)	-58.2% (active)	-22.1% (active)	-13.7% (active)	-41.9% (active)	19.5%
CN1C(=O)N(C)C2C1NN=c1s/c(=C\c3ccc([N+](=O)[O-])cc3)c(=O)n12 (stereo not given)	87.3%	85.4%	68.9%	32%	77.6%	43.6%	59.9%	64.4%	56.7%	77.4%	22%	65.9%	75.1%	78.6%	77.1%	40.8%	54.7%	63.6%	51.2%	37.6%
Cc1sc2ncnc(Sc3nc4ccccc4[nH]3)c2c1C	57%	-18.4% (active)	-62.6% (active)	-78.9% (active)	-12.1% (active)	-78.6% (active)	-55.1% (active)	-94.7% (active)	-74.6% (active)	-83.2% (active)	-47.4% (active)	-82.7% (active)	-79.5% (active)	-59.7% (active)	-78.3% (active)	-81.7% (active)	-95.5% (active)	-88.6% (active)	-78.9% (active)	-38% (active)
C1CCN(c2nc(N3CCCCC3)nc(N3CCOCC3)n2)CC1	95.7%	105%	94.3%	109%	112%	78%	87%	97.3%	107%	119%	101%	100%	93.9%	107%	105%	111%	113%	97.1%	113%	105%
Nc1nc(-c2cnccn2)nn1-c1nc2ccccc2s1	95.2%	103%	95.4%	104%	106%	88.4%	92.7%	102%	111%	106%	93.9%	104%	95.4%	110%	99.2%	103%	101%	99.1%	99.2%	103%
CCOC(=O)C1(C(=O)OCC)N=C(c2ccccc2)C=C1c1ccccc1	86.4%	103%	105%	104%	66.5%	64.4%	86.7%	96%	99.9%	106%	65.2%	86.4%	96.3%	74.9%	92.6%	84.9%	94%	92.1%	90.5%	96.5%
Cc1ccc(NC2=CC(=O)C(=O)c3ccccc32)c(C)c1	-25.5% (active)	57.7%	27.3%	-56.7% (active)	123%	47.6%	5.75% (active)	99.4%	85%	-60.8% (active)	61.3%	62.5%	49.5%	85.5%	63.2%	34.6%	48.8%	23.1%	-15.5% (active)	13.3%
CC1(C)CC2(C)OC2C2(C1)N=NC(=Nc1ccccc1)O2 (stereo not given)	88.9%	103%	60.9%	79.5%	87.6%	15.1%	54.1%	36.3%	73%	67.2%	19.5%	57.1%	91.8%	-1.33% (active)	83.3%	65.6%	83.7%	64.2%	65.4%	9.91% (active)
O=C(Nc1ccc(I)cc1F)c1cc(F)ccc1O	-2.66% (active)	4.87% (active)	-16.6% (active)	1.95% (active)	-9.55% (active)	-15.8% (active)	6.45% (active)	-0.577% (active)	25.1%	15.1%	6.93% (active)	-31.4% (active)	-23.7% (active)	-2.46% (active)	8.56% (active)	-68.5% (active)	1.28% (active)	-17.3% (active)	-14.5% (active)	0.237% (active)
COc1cccc2c1C=C1CCCCC3=Cc4c(OC)cccc4OC13O2	55.9%	61.2%	56.8%	25.4%	46.8%	32.7%	45.8%	41.7%	30.6%	63.5%	17.4%	36.5%	56.7%	32.8%	50.8%	27.2%	39.4%	62.1%	27.3%	28.3%
